Bioassay records: PubChem, several laboratories
Shown are actives, neighbours in structure and some others; about 2.2% of the full set was active somewhere.
TWEAK-Fn14 inh – inhibitors of TWEAK-Fn14 signaling, primary screen, luciferase reporter cells, uHTS | TWEAK-stimulated Fn14 reporter cells, luciferase luminescence, 8 h | inhibition, % at 10 µM | hit rate 2% among 360,000; in the data active means inhibition above about 50%
LGR2 inh – inhibitors of bursicon-induced LGR2 CRE-luciferase signal, primary screen, cell-based, HEK293, CRE-luciferase reporter, bursicon stimulation. Drosophila bursicon receptor LGR2 (rickets). bursicon-stimulated, 4 h. inhibition, % at 9.99 µM. hit rate 0.35% among 380,000;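 active means drop in luminescence signal, shown as inhibition above about 50% in the replicate tests, limit read from the data, passing the limit was not always enough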;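 further: agonist challenge used bursicon conditioned medium at about half maximal strength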
TROY NFkB inh – inhibitors of TROY-driven NF-kB signaling, primary screen, Q293 LMP1-TROYcd cells, NF-kB luciferase, uHTS. Q293 LMP1-TROYcd NF-kB luciferase reporter, 4 h. inhibition, % at 10 µM. hit rate 0.98% among 360,000;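 active means compounds whose plate-normalised and pattern-corrected inhibition of the luciferase reporter signal at the single screening dose is 50% or more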
HSP90 inh – HSP90 inhibitors, primary screen, cell lysate, luminescence; hit rate 0.91% among 290,000; Heat shock protein HSP 90 (rabbit reticulocyte lysate; luciferase refolding); Rabbit reticulocyte lysate, luciferase refolding luminescence, 3 h; inhibition, % at 5.6 µM; AID 1789, 2009;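 active means inhibition above the screen-wide mean plus 3 SD, computed separately per campaign, cut at about 16% in these data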;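 further: inhibitors lower the luminescence because luciferase stays unfolded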
Of the large screens only hits and unclear results are named; the others gave an inactive call; ! = repeats disagree.

O=C(Cc1ccccn1)N1CCCCN2[C@H](CO)[C@H](c3ccc(C#Cc4ccccc4)cc3)[C@@H]2C1	none (no result: TWEAK-Fn14 inh, TROY NFkB inh, HSP90 inh)
Nc1ncnc2c1ccn2[C@@H]1O[C@H](CO)[C@@H](O)[C@H]1O	TWEAK-Fn14 inh 94.9, LGR2 inh 93.5, TROY NFkB inh 52.5 (no result: HSP90 inh)
CCOC(=O)C(O)(c1ccc(NC(=S)NC(=O)c2ccc(Cl)cc2Cl)c(C)c1)C(F)(F)F (stereo unspecified)	TWEAK-Fn14 inh 71.6, TROY NFkB inh 58.4
CCc1ccc(N2C(=O)NC(=O)/C(=C/c3cccn3CCOc3ccc(C)cc3)C2=O)cc1	none
N#CC(C#N)=NNc1ccc(-n2ccc(C(F)(F)F)n2)cc1	TWEAK-Fn14 inh 91.4, LGR2 inh 78.4, TROY NFkB inh 67.5
CCn1c(O)c(N=Nc2cccc(S(=O)(=O)N3CCOCC3)c2)c(=O)n(CC)c1=S	none
O=C(Cc1ccncc1)N1CCCCN2[C@H](CO)[C@@H](c3ccc(C#CC4(O)CCCC4)cc3)[C@@H]2C1	none (no result: TWEAK-Fn14 inh, TROY NFkB inh, HSP90 inh)
Cc1cc(C)n(-c2ccc(NN=C(C#N)C#N)cc2)n1	TWEAK-Fn14 inh 84.1, LGR2 inh 81.9, TROY NFkB inh 65.3
COC(=O)[C@H]1[C@H](CO)[C@H]2Cn3c(ccc(-c4ccccc4)c3=O)[C@@H]1N2CC1CCOCC1	none (no result: TWEAK-Fn14 inh, TROY NFkB inh, HSP90 inh)
CC=Cc1ccc2n(c1=O)C[C@@H]1[C@@H](CO)[C@H](C(=O)OC)[C@H]2N1C(=O)CC1CC1 (mixture of isomers)	none (no result: TWEAK-Fn14 inh, TROY NFkB inh, HSP90 inh)
COC(=O)[C@H]1[C@H](CO)[C@H]2Cn3c(ccc(-c4ccccc4F)c3=O)[C@@H]1N2CC1CCCC1	none (no result: TWEAK-Fn14 inh, TROY NFkB inh, HSP90 inh)
O=C(O)c1cc[c]([Hg][Cl])cc1	TWEAK-Fn14 inh 65 (no result: LGR2 inh, HSP90 inh)
COC(=O)C1=C(c2ccc(OCc3ccccc3)cc2)C[C@@H]2CC[C@H]1N2C	TROY NFkB inh 57 (no result: HSP90 inh)
CCN1/C(=C\C=C\C2=[N+](CC)c3ccccc3C2(C)C)C(C)(C)c2ccccc21	TWEAK-Fn14 inh 100, TROY NFkB inh 65 (no result: LGR2 inh)
C[C@@H]1CN([C@H](C)CO)C(=O)c2c(c3ccccc3n2C)-c2ccccc2CO[C@H]1CN(C)C(=O)Oc1ccccc1	none (no result: TWEAK-Fn14 inh, TROY NFkB inh, HSP90 inh)
Clc1ccc(C[n+]2c(-c3ccccc3)cc(-c3ccccc3)cc2-c2ccccc2)cc1	TWEAK-Fn14 inh 73, TROY NFkB inh 51 (no result: HSP90 inh)
CCCCCn1c(N)c(C(=O)NCCN2CCOCC2)c2nc3ccccc3nc21	none (no result: LGR2 inh)
Cc1[nH]nc2ccc(-c3cncc(OC[C@@H](N)Cc4c[nH]c5ccccc45)c3)cc12	TWEAK-Fn14 inh 98, TROY NFkB inh 77 (no result: LGR2 inh, HSP90 inh)
COC(=O)[C@H]1[C@H](CO)[C@H]2Cn3c(ccc(-c4ccccc4F)c3=O)[C@@H]1N2C(=O)C1CC1	none (no result: TWEAK-Fn14 inh, TROY NFkB inh, HSP90 inh)
CCOC(=O)[C@]12Cc3cc(C)ccc3[C@H]1N(Cc1ccccc1)C(=O)c1ccccc12	none (no result: HSP90 inh)
Cc1cccc(CN2CCCN(Cc3ccc(Cl)cc3)S2(=O)=O)c1	none
O=C(C[N+]12CCC(CC1)C(C(O)(c1ccccc1)c1ccccc1)C2)c1ccc(Br)cc1 (stereo unspecified)	none
NCCc1cc(O)c(O)cc1O	TWEAK-Fn14 inh 56! (no result: HSP90 inh)
O=C(Cc1cccnc1)N1CCCCN2[C@@H](CO)[C@@H](c3ccc(/C=C/c4ccccc4)cc3)[C@@H]2C1	none (no result: TWEAK-Fn14 inh, TROY NFkB inh, HSP90 inh)
CCOC(=O)[C@]12Cc3cc(C)ccc3[C@H]1N(C1CCCCC1)C(=O)c1cc(OC)ccc12	TWEAK-Fn14 inh 101, LGR2 inh 68, TROY NFkB inh 54 (no result: HSP90 inh)
CCCCCn1c(N)c(C(=O)NCc2cccs2)c2nc3ccccc3nc21	none (no result: TWEAK-Fn14 inh, LGR2 inh, TROY NFkB inh)
Cc1ccc(-n2c(O)c(/C=C/C=Nc3ccccc3)c(=O)[nH]c2=O)cc1	none
COc1ccc(C(=O)O)cc1OC	none (no result: HSP90 inh)
CC1OC(OC2CC(O)C3(CO)C4C(O)CC5(C)C(C6=CC(=O)OC6)CCC5(O)C4CCC3(O)C2)C(O)C(O)C1O (stereo unspecified)	TWEAK-Fn14 inh 91.6, LGR2 inh 89.6 (no result: HSP90 inh)
Cc1ccc2nc(N3CCC(C(=O)N4CCC5(CC4)OCCO5)CC3)sc2c1	none (no result: LGR2 inh)
Cc1ccc(N/N=C/c2c(O)n(-c3ccccc3)c(=O)[nH]c2=O)cc1	HSP90 inh 24
CC(=O)OC(C)(C)/C=C/C(=O)C(C)(O)C1[C@H](O)C[C@@]2(C)C3CC=C4C(CC[C@@H](O)C4(C)C)[C@]3(CO)C(=O)C[C@]12C (stereo partly specified)	LGR2 inh 73, TROY NFkB inh 61
CC(=O)OC[C@]12CCC(C)=C[C@H]1O[C@@H]1[C@H](O)[C@@H](OC(C)=O)[C@@]2(C)[C@]12CO2	TWEAK-Fn14 inh 98, LGR2 inh 104, TROY NFkB inh 84 (no result: HSP90 inh)
O=C(O)[C@H]1[C@H](CO)[C@H]2Cn3c(ccc(-c4cccc(F)c4)c3=O)[C@@H]1N2CCc1ccccc1	none (no result: TWEAK-Fn14 inh, TROY NFkB inh, HSP90 inh)
CCCCn1nnnc1C(CCSC)N1CCC(n2c(=O)[nH]c3ccccc32)CC1 (stereo unspecified)	none (no result: HSP90 inh)
COC(=O)[C@@H]1[C@@H](CO)[C@@H]2Cn3c(ccc(-c4cccc(OC)c4)c3=O)[C@H]1N2C(=O)c1ccccc1F	none (no result: TWEAK-Fn14 inh, TROY NFkB inh, HSP90 inh)
COc1ccccc1/C=C1\C(=O)NC(=S)N(c2ccccc2)C1=O	none
Fc1ccc(C[n+]2c(-c3ccccc3)cc(-c3ccccc3)cc2-c2ccccc2)cc1	none (no result: TWEAK-Fn14 inh, TROY NFkB inh, HSP90 inh)
COC(=O)C(O)(c1ccc(NC(=S)NC(=O)c2ccc(Cl)cc2Cl)c(C)c1)C(F)(F)F (stereo unspecified)	TWEAK-Fn14 inh 55.6, TROY NFkB inh 63.7
Cc1ccc(N(C)C(=O)Oc2ccc(C(=O)c3ccc(Cl)cc3)cc2)cc1	TWEAK-Fn14 inh 67.8 (no result: LGR2 inh, TROY NFkB inh)
COC(=O)C(O)(c1c(C)[nH]n(-c2ccccc2)c1=O)C(F)(F)F (stereo unspecified)	none (no result: LGR2 inh)
CC(=O)OC1(C)CC(C)C(=O)C(C(O)CC2CC(=O)NC(=O)C2)C1 (stereo unspecified)	TWEAK-Fn14 inh 103, TROY NFkB inh 86 (no result: LGR2 inh, HSP90 inh)
COc1ccc(C#Cc2ccc([C@H]3[C@H]4CN(C(=O)Cc5ccncc5)CCCCN4[C@H]3CO)cc2)cc1	none (no result: TWEAK-Fn14 inh, TROY NFkB inh, HSP90 inh)
Cc1ccccc1-c1ccc([C@@H]2[C@H](CO)N3CCCCN(C(=O)Cc4ccccn4)C[C@@H]23)cc1	none (no result: TWEAK-Fn14 inh, TROY NFkB inh, HSP90 inh)
CCCCNC(=O)c1c(N)n(Cc2ccc3c(c2)OCO3)c2nc3ccccc3nc12	TWEAK-Fn14 inh 51.2, TROY NFkB inh 59.5
CCCCn1c(NS(=O)(=O)c2ccc(C)cc2)c(C(=O)OCC)c2nc3ccccc3nc21	TWEAK-Fn14 inh 58, TROY NFkB inh 63
Cc1ccccc1CN1Cc2cnnn2-c2ccccc2C1C#N (stereo unspecified)	TWEAK-Fn14 inh 96, LGR2 inh inconclusive, TROY NFkB inh 56 (no result: HSP90 inh)
C[C@@H]1C[C@@H]([C@H](O)CC2CC(=O)NC(=O)C2)C(=O)[C@@H](C)C1	TWEAK-Fn14 inh 80, LGR2 inh 79, TROY NFkB inh 53 (no result: HSP90 inh)
O=c1[nH]c(=S)[nH]c(O)c1N=Nc1ccc(SC(F)F)cc1	TWEAK-Fn14 inh 58
CCc1ccc(N2C(=O)NC(=O)/C(=C/c3cccn3CCOc3ccc(C(C)CC)cc3)C2=O)cc1 (stereo unspecified)	TWEAK-Fn14 inh 65, HSP90 inh 29
CN(C)C(=O)Oc1cccc(-c2cn3cc(Cl)ccc3n2)c1	none
